RORg inh = qHTS for inhibitors of ROR gamma transcriptional activity. Potency, µM (doses to about 53.6 µM), for inactives: at the highest dose activity change, negative = inhibition, actives largely listed as inhibitors. actives 5.4% (n = 310,000). Nuclear receptor ROR-gamma (Mus musculus), P51450. AID 2551, 2010. Drosophila S2 Gal4-RORgamma UAS-luciferase reporter, 20 h; also: potency is read from the fitted curve at half-maximal effect; nearly all actives have a fitted effect of over 60% in size
Target sequence (P51450 whole entry, looked up, the tested form may be a part): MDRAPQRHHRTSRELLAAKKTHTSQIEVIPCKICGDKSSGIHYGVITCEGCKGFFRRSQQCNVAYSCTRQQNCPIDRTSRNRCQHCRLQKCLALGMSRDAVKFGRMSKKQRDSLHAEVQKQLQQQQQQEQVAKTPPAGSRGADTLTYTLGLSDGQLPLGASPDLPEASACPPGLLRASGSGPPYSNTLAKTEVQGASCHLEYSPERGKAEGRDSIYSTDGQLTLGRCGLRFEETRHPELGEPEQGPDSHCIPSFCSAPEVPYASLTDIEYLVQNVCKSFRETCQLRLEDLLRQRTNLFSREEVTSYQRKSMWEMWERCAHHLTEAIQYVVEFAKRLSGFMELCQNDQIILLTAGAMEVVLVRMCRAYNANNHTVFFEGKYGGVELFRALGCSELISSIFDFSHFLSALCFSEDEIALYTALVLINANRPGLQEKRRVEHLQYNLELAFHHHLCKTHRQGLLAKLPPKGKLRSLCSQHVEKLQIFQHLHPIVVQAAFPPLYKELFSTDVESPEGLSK
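Schneider cells (Drosophila), stable Gal4 DBD–ROR gamma + UAS-luc; 1 hr cmpd preincubation; Cu2+ induction 700 uM final; 20 hr ambient; luminescence.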
PKM2 act = qHTS Assay for Activators of Human Muscle isoform 2 Pyruvate Kinase; purified PKM2, Kinase-Glo ATP luminescence, activation; response scale: 0% is enzyme alone, no compound; Potency, µM (highest dose often 57.5 µM), for the others: at the highest dose activation, most hits filed as activators; actives 0.34% (n = 260,000); AID 1631, 2009; also: potency is read from the fitted curve at half-maximal effect; nearly all actives have a fitted effect of over 55% in size
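hPK-M2, >95% pure; 0.1 mM ADP / 0.5 mM PEP final; imidazole pH7.2 buffer w/ 7 mM MgCl2, 50 mM KCl; 1 h RT; Kinase-Glo lum. Intermediate enzyme activity for dual inhibitor/activator qHTS.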
Six1-Eya2 blk = qHTS Assay for Inhibitors of the Six1/Eya2 Interaction | Homeobox protein SIX1 (Homo sapiens) + Protein phosphatase EYA2 (Homo sapiens), … | AlphaScreen GST-Six1/His-Eya2 binding, biochemical; stronger effect = lower value | activity change, % (concentration not given with the values) | actives 0.56% (n = 360,000) | AID 651725, 2012; in the data active = activity change below about -65%; inconclusive = mostly about -30% to -63%
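AlphaScreen with GST-Six1 and His-Eya2 (5X mix: 250 nM and 500 nM), glutathione donor and nickel acceptor beads; buffer 50 mM Tris pH 8.0, 300 mM NaCl, 1 mM TCEP; 1 h at 37 C in the dark.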
CtBP-E1A blk = qHTS Assay for Inhibitors of the CtBP/E1A Interaction; CtBP / adenovirus E1A interaction (AlphaScreen); AlphaScreen GST-E1A/His-CtBP binding, 1536-well; stronger effect = lower value; activity change, % (concentration not given with the values); actives 0.49% (n = 340,000); AID 651724, 2012; in the data active = activity change below about -65%; inconclusive = mostly about -30% to -63%
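Steps: dispense buffer (Tris pH 8.0, NaCl 300 mM, TCEP 1 mM, BSA, Tween 20); add 5X protein mix (GST-E1A, His-CtBP, 125 nM each); pin 23 nL compound; 2 h at 37 °C, dark; add 5X beads (50 ug/mL); 1 h; read.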
Gal4-VP16 FLuc = VP16 counterscreen qHTS for inhibitors of ROR gamma transcriptional activity; Potency, µM (titrated, usually from 53.6 µM), without a hit: at the highest dose activity, negative = inhibition, most hits filed as inhibitors; actives 3.5% (n = 310,000); Drosophila S2 Gal4-VP16 UAS-luciferase, luminescence, 20 h;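 also: Gal4-VP16 expression switched on by copper sulfate through the metallothionein promoter; potency is read from the fitted curve at half-maximal effect; nearly all actives have a fitted effect of over 50% in size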
* marks the source's active call; other numbers are inactive results; ? = inconclusive; · = no result shown; [ ] = remark or other dose. This is a sample that favours compounds with a hit; in the whole collection about 5.6% have one here. Unless noted, calls follow the shape of the dose curve; as a rule, active = well fitted curve in the direction sought with a large enough effect; inconclusive = small, poorly fitted or top-dose-only effect, or another doubt; inactive = no such curve, though single readings can be large; an effect the other way counts as inactive or inconclusive. % is scaled to controls: 0 for no effect and ±100 for the full control effect.

SMILES	RORg inh	PKM2 act	Six1-Eya2 blk	CtBP-E1A blk	Gal4-VP16 FLuc
O=C(OCc1ccc([N+](=O)[O-])cc1)c1cc(=O)c2ccccc2o1	-20.8%	-6.0%	-0.2	-11.1	10.0%
COC(=O)/C=C1\S/C(=N/NC(=O)c2ccc(OC)cc2)NC1=O	-26.5%	2.5%	-1.8	8.7	-8.0%
CCOC(=O)C(=O)N(Nc1ccccc1C)c1ccccc1C	2.82µM*	-10.8%	-1.7	·	?
COc1ccccc1N1CCN(/N=C/C=C/c2ccccc2[N+](=O)[O-])CC1	-17.9%	-5.7%	?	-65.3*	-18.3%
CC(Nc1ccc(Cl)cc1)c1cc(Cl)ccc1O (stereo not drawn)	?	-7.4%	-4.5	-3.3	12.6µM*
CCOc1ccc2nc3cc(N=Nc4ccc(N)nc4N)ccc3c(N)c2c1	·	·	?	-76.1*	·
CN1C(=O)NC(c2ccc(Cl)cc2)C2=C1CC(C)(C)CC2=O (stereo not drawn)	2.4%	·	2.4	-14.7	3.1%
O=[N+]([O-])c1ccc(NN=Cc2ccccc2O)nc1	·	·	-78.2*	-78.9*	·
COc1cccc(/C=N/n2c(C3CCCCC3)n[nH]c2=S)c1	4.47µM*	·	-8.3	·	10µM*
COc1ccc(-n2c(=S)[nH]c3c(oc4ccccc43)c2=O)cc1	2.82µM*	1.8%	-2.6	10.9	4.47µM*
CSCCNC(=O)C1(C)CCN1C(=O)CCc1ccccc1 (stereo not drawn)	·	·	6.7	5.0	·
O=C(Nc1ccccc1Oc1ccccc1)C1CCCC1	13.3%	-3.1%	7.7	11.6	-4.8%
CCOC(=O)C1C(C(=O)OC)=C(CC(C)C)c2ccccc2N1S(=O)(=O)C(F)(F)F (stereo not drawn)	34.4%	·	·	·	4.8%
COc1ccc(NC(=O)COC(=O)CCc2nc3ccccc3c(=O)[nH]2)c(OC)c1	·	·	-4.2	·	·
CCc1nc(NCCCn2ccnc2)c2oc3ccccc3c2n1	1.6%	-4.2%	-9.2	-8.4	0.3%
Cn1c(SC(C(=O)Nc2ccc(F)cc2)c2ccccc2)nc2ccccc21 (stereo not drawn)	11.2µM*	-7.9%	-8.6	·	?
O=C(Cn1nc(Cc2ccncc2)c2ccccc2c1=O)N1CCc2ccccc2C1	-6.7%	-1.9%	-19.0	-67.7*	-7.5%
CNC(=S)NCCc1ccc(OC)cc1	?	1.4%	14.2	2.5	6.5%
O=C1NN(c2ccc(Cl)c(Cl)c2)C(=O)/C1=C/c1ccc(-c2ccccc2C(=O)O)o1	-1.8%	·	?	-72.1*	-5.8%
Cc1cc2c(c(C#N)c1C)NC=NC2C (stereo not drawn)	·	·	-9.4	1.6	·
CC1CCN(CCNC(=O)c2ccc3c(=O)n(Cc4ccc(Cl)cc4)c(=S)[nH]c3c2)CC1	11.2µM*	·	-7.1	·	?
Cc1c(Cl)cccc1NC(=S)NCc1ccccc1Cl	1.12µM*	-5.2%	6.6	3.7	1.58µM*
Cc1cc(C(=O)NNC(=O)/C=C/c2ccc(F)cc2)c(C)o1	-36.7%	-3.2%	6.1	-0.7	-6.1%
O=C(CC[C@H]1O[C@@H](n2ccc(=O)[nH]c2=O)[C@H](O)[C@@H]1O)N[C@H](Cc1ccccc1)C(=O)NCC1CCCO1 (stereo partly drawn)	·	·	-16.2	1.5	·
CCCCC(=O)N1C/C=C\C(c2ccc(OC)cc2)N(Cc2ccc(F)cc2)C(=O)[C@H]1Cc1ccccc1 (stereo partly drawn)	?	7.5%	-1.4	-15.5	?
SMILES	RORg inh	PKM2 act	Six1-Eya2 blk	CtBP-E1A blk	Gal4-VP16 FLuc
CCC(C)(C)NC(=O)Cc1ccc(Cl)cc1	0.9%	-8.4%	-3.3	6.3	-1.8%[10 µM]
CCc1nc2c(OCc3ccc(Cl)cc3)cccn2c1N(C)C(=O)c1ccc2c(c1)OCO2	·	·	-4.8	-3.2	·
Cc1[nH]n(-c2ccccc2)c(=S)c1C=Nc1cccc([N+](=O)[O-])c1	1.78µM*	-70.0%	1.1	0.5	7.08µM*
c1csc(CCNc2ncnc3sc4c(c23)CCC4)c1	-42.6%	-0.9%	0.7	4.4	11.2µM*
Cc1ccc(-c2cc(-c3ccccc3)c(C#N)c(N)n2)o1	20µM*	?	17.6	8.2	?
C/C(CC(=O)Nc1cc(C)ccn1)=N\NC(=O)c1cccc(C)c1	11.2µM*	0.9%	17.5	-19.0	-28.8%
CSc1nc(C)cc(OCC(=O)N/N=C/c2ccccc2O)n1	0.891µM*	-3.3%	-68.4*	-68.7*	0.708µM*
C=CCN1C(=O)/C(=C/c2ccc(O)cc2)S/C1=N/c1nccs1	-8.4%	0.3%	-11.2	-22.9	-21.3%
O=C(c1cc(-c2ccc(F)cc2)on1)N1CCCCCC1	-2.2%	3.0%	6.1	7.6	-10.2%
Cc1c(C(=O)N(C)Cc2nc3ccccc3c(=O)[nH]2)oc2ccccc12	·	·	-18.8	-3.7	·
COCCCNc1nc2ccccc2[nH]c1=O	-3.4%	-1.1%	-0.3	10.6	-16.0%
CCCS(=O)(=O)NC(=O)C1(C)CCCN(C(=O)c2ccccc2F)C1 (stereo not drawn)	·	·	10.3	3.4	·
COc1cc(/C=N/NC(=O)c2cn(-c3cccc(C)n3)cn2)ccc1O	23.9%	6.0%	?	?	16.8%
CCCCNS(=O)(=O)c1ccc(Br)cc1N1CCC[C@H]1CO	·	·	2.3	6.7	·
CC(Oc1ccc(Cl)cc1Cl)C(=O)Nc1ccncc1 (stereo not drawn)	-28.6%	0.6%	1.0	-1.4	20µM*
C/C=C\C1=C(CO)C(=O)[C@@H]2OC2C1=O (stereo partly drawn)	?	·	·	·	-25.3%[10 µM]
CC(C)=CCC[C@H](C)CC1Cc2[nH]c(=S)[nH]c(=O)c2C(c2ccc(Cl)cc2)O1 (stereo partly drawn)	·	·	-1.9	-21.8	·
CCn1c(=O)c2c(n3c(=S)[nH]nc13)-c1ccccc1CC21CCCCC1	2.82µM*	1.7%	-5.4	4.3	-12.7%
COCCNC(=S)NNC(=O)c1cc(C2CC2)nc2ccccc12	11.2µM*	-7.5%	6.3	1.0	-27.0%
Cc1cccc(-n2c(C)nc3c(cnn3-c3ccc(F)cc3)c2=O)c1	-39.3%	-1.2%	-3.5	-1.2	7.08µM*
CC(=O)NC(=S)Nc1sc2c(c1C(N)=O)CCC(C)C2 (stereo not drawn)	20.5%	0.0%	-0.8	-0.1	-2.6%
O=C(/C=C/c1ccccc1)Nc1ccc2c(c1)OCCO2	10µM*	3.1%	-3.7	0.0	12.6µM*
CCCCn1c(-c2csc3c2CCCC3)n[nH]c1=S	3.55µM*	-0.4%	-5.5	-0.1	?
CC(C)CC(=O)NC(c1cccs1)c1ccc2cccnc2c1O (stereo not drawn)	0.7%	0.0%	-81.3*	-88.5*	-12.8%
N#C/C(=C\c1ccc(N2CCCCC2)o1)C(N)=O	0.6%	16.5%	-20.6	-11.4	5.2%
COc1cccc(CNC(=S)Nc2cc(C)ccc2C)c1	3.16µM*	3.7%	-1.9	-5.5	6.31µM*
COC(=O)[C@]1(C)N[C@H](CN(C)S(=O)(=O)c2ccccc2)[C@@H]2C(=O)N(Cc3ccccc3)C(=O)[C@@H]21	·	·	5.9	-12.6	·

High-throughput results (PubChem BioAssay)
